Inconclusive results are not listed. Calls of active or inactive are those of the source. Unless noted, the call rests on the fitted dose curve; in most records, active means well fitted cell-killing curve with a large enough effect in the repeat runs; inconclusive means weak or mixed curves, or effect the other way; inactive means no such curve, though single readings can be large or run the other way.

The first assay in a line: qHTS assay to identify small molecule antagonists of the vitamin D receptor (VDR) signaling pathway - cell viability counter screen (AID 743225). Further: nearly all actives have a fitted effect of over 50% in size. The settings on record: VDR-bla HEK293T viability, CellTiter-Glo luminescence, 16 h; series mostly up to 61 µM. Summed up: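 Same-well multiplex: following 16 h treatment of HEK 293T cells carrying a UAS-driven beta-lactamase reporter with compound and agonist (3 nM final), and a 2 h FRET substrate step, CellTiter-Glo was added and luminescence read after 30 min.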
With `C=CCN1CCc2nc(N)sc2CC1`, the call was inactive.
With `O=C(O)Cc1c(Cl)ccc(Cl)c1Cl`, the call was inactive.
Regarding `CCCCCCCCCCCCCC(=O)OCC`, the call was inactive.
Regarding `CC(=O)OCC(=O)[C@@]1(O)CC[C@H]2[C@@H]3CCC4=CC(=O)C=C[C@]4(C)[C@H]3[C@@H](O)C[C@@]21C`, the compound was classed as inactive.
Turning to `Cc1cc(N)no1`, the result was inactive.
Regarding `O=c1c(O)c(O)c1=O`, the result was inactive.
For `CC/C=C/CCCCCCCCCCOC(C)=O`, the compound was classed as inactive.
On the same count and under the same terms, the result for `N=C(N)N` reads “inactive”; that for `CC(=O)Oc1ccc(C(C)=O)cc1`, “inactive”.
Take `CC(=O)c1c(C)cc(C(C)(C)C)cc1C`: the compound was classed as inactive.
For `CN(C)CCc1c[nH]c2ccc(C[C@H]3COC(=O)N3)cc12`, the call was inactive.
The same measure, in the same setting: the result for `O=C(O)/C=C(\CC(=O)O)C(=O)O` reads “inactive”.
Take `CC(C)(O)c1ccc(C(C)(C)O)cc1`: the compound was classed as inactive.
`Nc1cc(S(=O)(=O)O)ccc1O`: the result was inactive.
For `CC(=O)Nc1ccc(S(=O)(=O)Nc2cc(C)on2)cc1`, the call was inactive.
As to `CC(O)CCCCn1c(=O)c2c(ncn2C)n(C)c1=O` (stereo unspecified), the compound was called inactive.
Turning to `CCC(C)c1nccnc1OC` (stereo unspecified), the result was inactive.
On the same count and under the same terms, then `CN(C)c1cc(NC(=O)CNC(C)(C)C)c(O)c2c1C[C@H]1C[C@H]3[C@H](N(C)C)C(=O)C(C(N)=O)=C(O)[C@@]3(O)C(=O)C1=C2O`, with “inactive”.
The same measure, in the same setting: the result for `CC1(C)CC(N)CC(C)(C)N1` reads “inactive”; that for `C/C=C(\C)C(=O)OC/C=C(\C)CCC=C(C)C`, “inactive”; that for `COC(=O)c1cc(Cl)c(NC(C)=O)cc1OC`, “inactive”.
For the compound `O=C(c1ccccc1)c1cccc(O)c1`, the compound was classed as inactive.
Still for that read-out and setting: the result for `C=C(C)C(=O)OCCCC` reads “inactive”; that for `CN(C)CCc1c[nH]c2ccc(CS(=O)(=O)N3CCCC3)cc12`, “inactive”; that for `Cc1ccc(O)c([N+](=O)[O-])c1`, “inactive”.
As to `C[C@]12C=CC(=O)C=C1[C@@H](F)C[C@@H]1[C@@H]2[C@@H](O)C[C@@]2(C)[C@H]1CC[C@]2(O)C(=O)CO`, the compound was classed as inactive.
On the same count and under the same terms, the result for `Cc1ccccc1OCC(=O)O` reads “inactive”; that for `Cc1ccc(N)nc1`, “inactive”.
Take `Cc1cc(C)c(C)c(C)c1`: the call was inactive.
As for `CCCC(=O)OC`, the outcome was inactive.
Same read-out and setting: then `O=S(=O)(O)c1ccc(Cl)cc1`, with “inactive”; and `CN(C)c1ccncc1`, with “inactive”.
On to `CC(O)C(CO)C(C)O` (stereo unspecified), for which the call was inactive.
The same measure, in the same setting: the result for `CC1(C)S[C@@H]2[C@H](NC(=O)Cc3ccccc3)C(=O)N2[C@H]1C(=O)O` (tested in a mixture with another compound) reads “inactive”; that for `CN1CCN(C(=O)C2CCCCC2)CC1`, “inactive”; that for `C=CCCCCCCCCCCCCCC`, “inactive”.
For the compound `CC(C)(C)C(=O)CCc1ccc(Cl)cc1`, the result was inactive.
For the compound `CCCc1ncc(C(=O)O)s1`, the result was inactive.

A further assay in a line: qHTS assay to identify small molecule agonists of the NFkB signaling pathway - cell viability counter screen (AID 1159515; calls by dose curve; further: nearly all actives have a fitted effect of over 55% in size). Conditions: NFkB-bla ME-180 viability, CellTiter-Glo luminescence, 5 h; series mostly up to 61 µM. Summed up: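 NFkB-bla ME-180 cells, 2,000/well, were plated overnight at 37 C, 5% CO2, then exposed to compounds in DMSO for 5 hr. After the bla FRET read, CellTiter-Glo was added to the same wells; luminescence was read after 30 min at room temperature.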
In general terms: qHTS replaces the single test concentration by a dilution series.
Take `C=CCN1CCc2nc(N)sc2CC1`: the call was inactive.
In the case of `O=C(O)Cc1c(Cl)ccc(Cl)c1Cl`, the compound was classed as inactive.
For `CCCCCCCCCCCCCC(=O)OCC`, the call was inactive.
For `CC(=O)OCC(=O)[C@@]1(O)CC[C@H]2[C@@H]3CCC4=CC(=O)C=C[C@]4(C)[C@H]3[C@@H](O)C[C@@]21C`, the compound was called inactive.
For `Cc1cc(N)no1`, the compound was called inactive.
For the compound `O=c1c(O)c(O)c1=O`, the compound was called inactive.
Turning to `CC/C=C/CCCCCCCCCCOC(C)=O`, the compound was classed as inactive.
Consider `N=C(N)N`, for which the call was inactive.
Consider `CC(=O)Oc1ccc(C(C)=O)cc1`, for which the outcome was inactive.
As for `CC(=O)c1c(C)cc(C(C)(C)C)cc1C`, the call was inactive.
Same read-out and setting: the result for `CN(C)CCc1c[nH]c2ccc(C[C@H]3COC(=O)N3)cc12` reads “inactive”.
On the same count and under the same terms, the result for `O=C(O)/C=C(\CC(=O)O)C(=O)O` reads “inactive”; that for `CC(C)(O)c1ccc(C(C)(C)O)cc1`, “inactive”.
In the case of `Nc1cc(S(=O)(=O)O)ccc1O`, the compound was called inactive.
Regarding `CC(=O)Nc1ccc(S(=O)(=O)Nc2cc(C)on2)cc1`, the call was inactive.
Take `CC(O)CCCCn1c(=O)c2c(ncn2C)n(C)c1=O` (stereo unspecified): the result was inactive.
Regarding `CCC(C)c1nccnc1OC` (stereo unspecified), the outcome was inactive.
As to `CN(C)c1cc(NC(=O)CNC(C)(C)C)c(O)c2c1C[C@H]1C[C@H]3[C@H](N(C)C)C(=O)C(C(N)=O)=C(O)[C@@]3(O)C(=O)C1=C2O`, the outcome was inactive.
`CC1(C)CC(N)CC(C)(C)N1`: the result was inactive.
Consider `C/C=C(\C)C(=O)OC/C=C(\C)CCC=C(C)C`, for which the outcome was inactive.
In the case of `COC(=O)c1cc(Cl)c(NC(C)=O)cc1OC`, the compound was classed as inactive.
With `O=C(c1ccccc1)c1cccc(O)c1`, the call was inactive.
As to `C=C(C)C(=O)OCCCC`, the result was inactive.
Still for that read-out and setting: the result for `CN(C)CCc1c[nH]c2ccc(CS(=O)(=O)N3CCCC3)cc12` reads “inactive”; that for `Cc1ccc(O)c([N+](=O)[O-])c1`, “inactive”.
Turning to `C[C@]12C=CC(=O)C=C1[C@@H](F)C[C@@H]1[C@@H]2[C@@H](O)C[C@@]2(C)[C@H]1CC[C@]2(O)C(=O)CO`, the outcome was inactive.
For the compound `Cc1ccccc1OCC(=O)O`, the compound was classed as inactive.
Take `Cc1ccc(N)nc1`: the outcome was inactive.
On to `Cc1cc(C)c(C)c(C)c1`, for which the compound was classed as inactive.
The same measure, in the same setting: the result for `CCCC(=O)OC` reads “inactive”; that for `O=S(=O)(O)c1ccc(Cl)cc1`, “inactive”; that for `CN(C)c1ccncc1`, “inactive”.
In the case of `CC(O)C(CO)C(C)O` (stereo unspecified), the result was inactive.
For the compound `CC1(C)S[C@@H]2[C@H](NC(=O)Cc3ccccc3)C(=O)N2[C@H]1C(=O)O` (tested in a mixture with another compound), the result was inactive.
`CN1CCN(C(=O)C2CCCCC2)CC1`: the result was inactive.
For the compound `C=CCCCCCCCCCCCCCC`, the compound was classed as inactive.
Still for that read-out and setting: the result for `CC(C)(C)C(=O)CCc1ccc(Cl)cc1` reads “inactive”.
In the case of `CCCc1ncc(C(=O)O)s1`, the result was inactive.
